We go through one compound from the supplement of paper PMC6411743.

Experiment in all cases: NP40-soluble protein abundance relative to vehicle (solubility fold change) (ratio); higher = more soluble protein in presence of GTP
In one assay the target is T1, GLA (UniProt P06280).
T1 sequence (whole entry): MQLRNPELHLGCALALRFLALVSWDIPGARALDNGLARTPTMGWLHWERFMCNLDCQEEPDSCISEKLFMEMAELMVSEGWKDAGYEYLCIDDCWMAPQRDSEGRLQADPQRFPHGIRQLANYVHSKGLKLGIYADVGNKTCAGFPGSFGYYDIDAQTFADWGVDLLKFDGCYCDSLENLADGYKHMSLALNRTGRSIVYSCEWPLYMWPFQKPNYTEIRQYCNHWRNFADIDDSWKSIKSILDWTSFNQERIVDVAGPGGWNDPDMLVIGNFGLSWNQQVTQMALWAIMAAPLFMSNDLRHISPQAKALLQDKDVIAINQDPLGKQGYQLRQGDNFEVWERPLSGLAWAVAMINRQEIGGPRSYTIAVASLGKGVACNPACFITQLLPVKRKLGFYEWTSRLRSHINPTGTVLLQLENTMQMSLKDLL
An outline of the steps:
(§1)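 Jurkat crude lysate (Dounce-homogenised) was treated with eight concentrations from 0.1 to 10 mM for 10 min at room temperature, then 3 min at 37 °C. It was solubilised with 0.8% NP40 and benzonase (60 min, 4 °C) and ultracentrifuged, and the supernatant was TMT-labelled for LC-MS/MS. Intensities were vsn-normalised, and the value is the fold change against the NP40-processed vehicle per replicate, from three independent experiments.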

The target in a further assay is T2, SEC24A (UniProt O95486).
T2 sequence (whole entry): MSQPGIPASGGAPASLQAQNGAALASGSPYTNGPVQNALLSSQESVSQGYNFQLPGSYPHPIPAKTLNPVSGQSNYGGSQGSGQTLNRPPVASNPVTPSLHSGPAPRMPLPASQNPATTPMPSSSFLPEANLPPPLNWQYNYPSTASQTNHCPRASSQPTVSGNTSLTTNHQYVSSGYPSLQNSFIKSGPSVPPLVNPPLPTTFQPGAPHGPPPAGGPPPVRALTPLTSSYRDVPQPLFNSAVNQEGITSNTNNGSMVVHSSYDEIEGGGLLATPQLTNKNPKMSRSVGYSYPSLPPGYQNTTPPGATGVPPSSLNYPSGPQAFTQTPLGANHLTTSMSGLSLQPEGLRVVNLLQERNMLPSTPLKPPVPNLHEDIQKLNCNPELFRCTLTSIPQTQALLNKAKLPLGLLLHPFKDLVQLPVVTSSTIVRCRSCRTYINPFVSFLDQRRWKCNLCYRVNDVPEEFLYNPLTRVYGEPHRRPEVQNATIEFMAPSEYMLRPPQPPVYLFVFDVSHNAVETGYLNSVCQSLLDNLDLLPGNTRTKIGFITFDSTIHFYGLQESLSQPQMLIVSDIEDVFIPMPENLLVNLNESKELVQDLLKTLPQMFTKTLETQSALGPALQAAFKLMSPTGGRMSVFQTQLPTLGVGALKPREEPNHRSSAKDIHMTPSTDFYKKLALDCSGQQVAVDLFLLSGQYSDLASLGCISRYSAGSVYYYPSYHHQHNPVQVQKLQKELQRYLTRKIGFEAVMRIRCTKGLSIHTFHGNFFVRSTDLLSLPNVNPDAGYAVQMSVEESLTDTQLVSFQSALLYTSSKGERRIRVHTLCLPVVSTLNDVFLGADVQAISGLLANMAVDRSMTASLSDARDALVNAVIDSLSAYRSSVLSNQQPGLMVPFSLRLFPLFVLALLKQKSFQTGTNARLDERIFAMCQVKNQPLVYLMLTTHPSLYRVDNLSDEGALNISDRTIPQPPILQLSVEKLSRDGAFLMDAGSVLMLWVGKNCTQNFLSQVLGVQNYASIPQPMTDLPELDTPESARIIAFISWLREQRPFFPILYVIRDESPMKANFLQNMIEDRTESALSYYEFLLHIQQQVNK
The essentials: as §1

In the next assay the target is T3, TXNL1 (UniProt O43396).
T3 sequence (whole entry): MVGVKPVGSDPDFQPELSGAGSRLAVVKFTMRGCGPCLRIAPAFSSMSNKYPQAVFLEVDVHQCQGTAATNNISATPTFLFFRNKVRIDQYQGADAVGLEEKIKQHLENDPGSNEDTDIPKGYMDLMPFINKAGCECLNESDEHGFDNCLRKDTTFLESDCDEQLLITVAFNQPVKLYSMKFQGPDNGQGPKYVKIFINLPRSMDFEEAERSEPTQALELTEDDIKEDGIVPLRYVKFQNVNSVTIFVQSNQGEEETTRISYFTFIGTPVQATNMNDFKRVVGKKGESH
The essentials:
as §1

Each structure is given as a SMILES string. ± gives the standard deviation of the averaged measurements. About 5,400 targets were measured; listed, in parts, are those with the largest changes and a random draw of the rest.

Take `Nc1nc2c(ncn2[C@@H]2O[C@H](COP(=O)(O)OP(=O)(O)OP(=O)(O)O)[C@@H](O)[C@H]2O)c(=O)[nH]1` [guanosine triphosphate]: the NP40-soluble protein abundance in the assay with GLA (concentration: 0.1mM) stood at 1.04 ± 0.017; in the assay with GLA (concentration: 0.5mM), 1.04 ± 0.018; in the assay with GLA (concentration: 1mM) it was 1.01 ± 0.039; with GLA (concentration: 2mM) it was 0.982 ± 0.068; in the assay with GLA (concentration: 4mM) it was 0.985 ± 0.063; with GLA (concentration: 6mM), 0.966 ± 0.087. The NP40-soluble protein abundance in the assay with GLA (concentration: 8mM) stood at 0.983 ± 0.04; with GLA (concentration: 10mM) it was 0.979 ± 0.048; with SEC24A (concentration: 0.1mM) it was 0.974 ± 0.013; with SEC24A (concentration: 0.5mM) it was 0.986 ± 0.021; in the assay with SEC24A (concentration: 1mM) it was 0.926 ± 0.041; with SEC24A (concentration: 2mM) it was 0.909 ± 0.026. The NP40-soluble protein abundance with SEC24A (concentration: 4mM) worked out at 0.957 ± 0.019; in the assay with SEC24A (concentration: 6mM) it was 0.944 ± 0.02; in the assay with SEC24A (concentration: 8mM), 0.909 ± 0.027; with SEC24A (concentration: 10mM) it was 0.915 ± 0.036; in the assay with TXNL1 (concentration: 0.1mM) it was 0.993 ± 0.02; with TXNL1 (concentration: 0.5mM), 1.03 ± 0.064. Moreover, the NP40-soluble protein abundance in the assay with TXNL1 (concentration: 1mM) came to 1.02 ± 0.042; with TXNL1 (concentration: 2mM) it was 1.01 ± 0.07; in the assay with TXNL1 (concentration: 4mM), 1 ± 0.052; in the assay with TXNL1 (concentration: 6mM), 1.01 ± 0.046; with TXNL1 (concentration: 8mM), 1 ± 0.044; with TXNL1 (concentration: 10mM), 1.01 ± 0.054.
